± gives the standard deviation.

Common to all, as to assay: peptide microarray binding signal (635 nm), min-max normalized on array (fraction of array maximum); higher = stronger binding
Holding throughout (details): peptide region: H3 112-124

Test [1] deals with T1, HaloTag-ATRX ADD domain (163-292).
T1 chain: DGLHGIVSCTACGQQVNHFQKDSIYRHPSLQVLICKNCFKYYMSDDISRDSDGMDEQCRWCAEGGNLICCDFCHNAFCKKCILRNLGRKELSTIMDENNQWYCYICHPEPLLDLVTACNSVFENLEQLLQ
The method in brief: (§1)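 Binding signal is the mean intensity of triplicate spots, min-max scaled within each library. Histone 13-mer peptide–cellulose conjugates were spotted in triplicate on nitrocellulose with a Cy3 tracer and blocked overnight at 4°C. Probing lasted 1 h at 4°C, either with biotin-labelled HaloTag reader fusions (10 nM to 1 μM) and streptavidin-Alexa Fluor 647 or with rabbit histone antibodies (1:10,000 to 1:2,000) and anti-rabbit Alexa 647. An Axon GenePix 4000B read signal at 635 nm and misprints at 532 nm.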

Test [2] has as its target HaloTag-ING2 PHD (mouse Ing2 200-280). The gist of the method: as §1
Test [3] addresses anti-H3K4me3 antibody ab8580. The method in brief: as §1
For test [4], the target named is anti-H3K9me3 antibody ab8898. The gist of the method:
as §1

Setting [5] is: peptide modifications: H3K115me2 H3R116me2s, binder concentration: 1:2,000 dilution.
[6] abbreviates: peptide modifications: H3K115me2 H3R116me2s, binder concentration: 1:10,000 dilution.
[7] abbreviates: peptide modifications: H3K115me3 H3K122me3, binder concentration: 1:2,000 dilution.
Where [8] appears, read: peptide modifications: H3K115me3 H3K122me3, binder concentration: 1:10,000 dilution.
The mark [9] stands for this setting: peptide modifications: H3K115me3 H3R116cit, binder concentration: 1:2,000 dilution.
The mark [10] stands for this setting: peptide modifications: H3K115me3 H3R116cit, binder concentration: 1:10,000 dilution.
The mark [11] stands for this setting: peptide modifications: H3R116me2a, binder concentration: 1:2,000 dilution.
Setting [12] is: peptide modifications: H3R116me2a, binder concentration: 1:10,000 dilution.
Where [13] appears, read: peptide modifications: H3R116cit, binder concentration: 1:2,000 dilution.
Where [14] appears, read: peptide modifications: H3R116cit, binder concentration: 1:10,000 dilution.

IHAKRVTIMPKDI [H3 112-124 I H A Kme2 Rme2s V T I M P K D I]: the “peptide microarray binding signal” value in test [1] (peptide modifications: H3K115me2 H3R116me2s, binder concentration: 50 nM) is 0.006426 ± 2.2e-05; in test [1] (peptide modifications: H3K115me2 H3R116me2s, binder concentration: 500 nM), 0.00905 ± 0.00055; in test [2] (peptide modifications: H3K115me2 H3R116me2s, binder concentration: 10 nM), 0.0113 ± 0.0004; in test [2] (peptide modifications: H3K115me2 H3R116me2s, binder concentration: 100 nM), 0.0135 ± 0.00076; in test [3] (setting [5]), 0.00383 ± 0.0002; in test [3] (setting [6]), 0.00462 ± 0.00022. The “peptide microarray binding signal” value turned out to be 0.00335 ± 0.00032 in test [4] (setting [5]) and 0.00236 ± 3.7e-05 in test [4] (setting [6]).
Take IHAKRVTIMPKDI [H3 112-124 I H A Kme3 R V T I M P Kme3 D I]: the “peptide microarray binding signal” value in test [1] (peptide modifications: H3K115me3 H3K122me3, binder concentration: 50 nM) stood at 0.00652 ± 0.00013; in test [1] (peptide modifications: H3K115me3 H3K122me3, binder concentration: 500 nM), 0.014 ± 0.00024; in test [2] (peptide modifications: H3K115me3 H3K122me3, binder concentration: 10 nM) it was 0.08 ± 0.013; in test [2] (peptide modifications: H3K115me3 H3K122me3, binder concentration: 100 nM), 0.133 ± 0.011; in test [3] (setting [7]), 0.0798 ± 0.017; in test [3] (setting [8]), 0.0823 ± 0.0064. In addition, the “peptide microarray binding signal” value worked out at 0.0648 ± 0.013 in test [4] (setting [7]) and 0.0227 ± 0.0026 in test [4] (setting [8]).
With IHAKRVTIMPKDI [H3 112-124 I H A Kme3 Rcit V T I M P K D I], the “peptide microarray binding signal” value in test [1] (peptide modifications: H3K115me3 H3R116cit, binder concentration: 50 nM) was determined as 0.00821 ± 0.00022; in test [1] (peptide modifications: H3K115me3 H3R116cit, binder concentration: 500 nM) it was 0.0148 ± 0.00063; in test [2] (peptide modifications: H3K115me3 H3R116cit, binder concentration: 10 nM), 0.0661 ± 0.012; in test [2] (peptide modifications: H3K115me3 H3R116cit, binder concentration: 100 nM), 0.0923 ± 0.011; in test [3] (setting [9]), 0.0677 ± 0.0083; in test [3] (setting [10]), 0.058 ± 0.0049. For the same molecule, the “peptide microarray binding signal” value in test [4] (setting [9]) stood at 0.0746 ± 0.0023; in test [4] (setting [10]), 0.0265 ± 0.00085.
IHAKRVTIMPKDI [H3 112-124 I H A K Rme2a V T I M P K D I]: the “peptide microarray binding signal” value is 0.00257 ± 3e-05 in test [1] (peptide modifications: H3R116me2a, binder concentration: 50 nM); 0.00719 ± 0.00024 in test [1] (peptide modifications: H3R116me2a, binder concentration: 500 nM); 0.00322 ± 3.5e-05 in test [2] (peptide modifications: H3R116me2a, binder concentration: 10 nM); 0.007583 ± 5.2e-05 in test [2] (peptide modifications: H3R116me2a, binder concentration: 100 nM); 0.000396 ± 1.8e-05 in test [3] (setting [11]); 0.000514 ± 1.1e-05 in test [3] (setting [12]). Moreover, the results for the “peptide microarray binding signal” value in test [4] (setting [11]) and in test [4] (setting [12]) were 0.00154 ± 0.0003 and 0.00098, respectively.
Turning to IHAKRVTIMPKDI [H3 112-124 I H A K Rcit V T I M P K D I], the “peptide microarray binding signal” value was 0.00583 ± 8.8e-05 in test [1] (peptide modifications: H3R116cit, binder concentration: 50 nM); 0.0207 ± 0.0059 in test [1] (peptide modifications: H3R116cit, binder concentration: 500 nM); 0.00895 ± 0.0012 in test [2] (peptide modifications: H3R116cit, binder concentration: 10 nM); 0.00992 ± 0.0023 in test [2] (peptide modifications: H3R116cit, binder concentration: 100 nM); 0.00451 ± 0.0016 in test [3] (setting [13]); 0.00359 ± 0.00055 in test [3] (setting [14]). For the same molecule, the “peptide microarray binding signal” value in test [4] (setting [13]) amounted to 0.00177 ± 0.00034; in test [4] (setting [14]), 0.00179 ± 8.5e-05.

The values above are taken from the supplement of paper PMC4022240.
